Results on 40 compounds are retold here after PubChem BioAssay (Tox21).

Inconclusive results are not listed. Where a call stands in place of a potency, no number is given. Where a structure was tested more than once in an assay, its records may differ in their call. Calls of active or inactive are those of the source. Calls follow the shape of the full dose curve. Residues, ends and D or L forms follow the SMILES beside them.
Potency is read from the fitted curve at half-maximal effect.

Chain of Progesterone receptor (Homo sapiens) (P06401 whole entry, looked up): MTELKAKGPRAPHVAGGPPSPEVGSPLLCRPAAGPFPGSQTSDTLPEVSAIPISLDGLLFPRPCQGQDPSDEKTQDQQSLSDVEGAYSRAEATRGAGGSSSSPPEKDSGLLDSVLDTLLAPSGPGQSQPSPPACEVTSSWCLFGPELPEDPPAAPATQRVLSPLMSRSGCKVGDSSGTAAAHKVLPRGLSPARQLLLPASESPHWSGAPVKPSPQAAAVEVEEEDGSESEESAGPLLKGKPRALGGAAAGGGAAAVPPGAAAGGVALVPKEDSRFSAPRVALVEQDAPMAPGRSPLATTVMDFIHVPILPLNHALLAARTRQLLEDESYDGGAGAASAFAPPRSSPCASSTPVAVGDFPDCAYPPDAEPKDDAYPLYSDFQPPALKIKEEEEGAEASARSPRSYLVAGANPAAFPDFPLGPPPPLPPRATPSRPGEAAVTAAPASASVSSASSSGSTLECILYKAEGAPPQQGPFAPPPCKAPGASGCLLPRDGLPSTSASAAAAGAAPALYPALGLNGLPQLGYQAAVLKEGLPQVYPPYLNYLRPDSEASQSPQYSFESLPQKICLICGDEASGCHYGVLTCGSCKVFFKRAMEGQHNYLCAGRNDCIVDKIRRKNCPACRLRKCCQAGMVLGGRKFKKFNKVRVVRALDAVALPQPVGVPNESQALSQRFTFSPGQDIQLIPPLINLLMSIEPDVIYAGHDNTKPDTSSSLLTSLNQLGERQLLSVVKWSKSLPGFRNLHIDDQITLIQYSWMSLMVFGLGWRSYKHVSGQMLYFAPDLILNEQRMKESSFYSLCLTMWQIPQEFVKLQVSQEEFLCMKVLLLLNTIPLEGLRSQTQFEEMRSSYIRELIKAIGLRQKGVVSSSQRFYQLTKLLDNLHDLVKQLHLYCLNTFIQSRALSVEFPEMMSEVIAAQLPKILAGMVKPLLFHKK

This assay deals with Progesterone receptor (Homo sapiens) (UniProt P06401). Kind of assay: qHTS assay to identify small molecule agonists of the progesterone receptor (PR) signaling pathway (AID 1346784). Also: nearly all actives have a fitted effect of over 30% in size. The conditions noted are these: PR-UAS-bla HEK293T, beta-lactamase FRET ratio, 16 h; series mostly up to 92.4 µM. The text has this:
U.S. Tox21 Program National Center for Advancing Translational Sciences [NCATS] NIH Chemical Genomics Center [NCGC] U.S. Environmental Protection Agency [EPA] National Institutes of Environmental Health Sciences [NIEHS] National Toxicology Program [NTP] U.S. Food and Drug Administration [FDA] […] Endocrine disrupting chemicals (EDCs) and their interactions with steroid hormone receptors like PR causes disruption of normal endocrine function. To identify the compounds that activate PR signaling, a PR-UAS-bla GripTite cell line i.e. PR-UAS-bla HEK 293T (Invitrogen, Carlsbad, CA, USA) containing a beta-lactamase reporter gene under the control of an Upstream Activator Sequence (UAS) was used to screen Tox21 10K compound library.
Tox21 Assay Protocol Summary: PR-UAS-bla HEK 293T cells were dispensed at 3,000 cells/5 uL of assay medium containing 2% charcoal stripped FBS per well into black wall/clear-bottom 1536-well plates using a Multidrop Combi (ThermoFisher Scientific, Waltham, MA) dispenser. After the assay plates were incubated at a 37C and 5% CO2 for 6hr, 23 nL of compounds dissolved in DMSO, positive controls or DMSO only was transferred to the assay plate by a Pintool station (Kalypsys, San Diego, CA). The plates were incubated at 37C and 5% CO2 for 16hr. Then 1 uL of LiveBLAzer B/G FRET substrate was added using a BioRAPTR FRD (Flying Reagent Dispenser, Aurora Discovery, San Diego, CA). After the plates were incubated at room temperature for 2 hours, fluorescence intensity was measured by an Envision plate reader (PerkinElmer, Shelton, CT).
(Quantitative high-throughput screening tests each substance at several concentrations.)
For the compound `COC(=O)[C@H](Cc1ccccc1)NC(=O)[C@@H](N)CC(=O)O` (H-Asp-Phe-OMe), the Potency entry is “inactive”.

In the case of `O=C(c1ccccc1)c1ccccc1`, the Potency result was “inactive”.

Regarding `Nc1ccc(S(=O)(=O)Nc2nccs2)cc1`, the Potency result was “inactive”.

As to `CC(C)(Oc1ccc(C2CC2(Cl)Cl)cc1)C(=O)O` (stereo not given), the Potency entry is “inactive”.

In the case of `CC(=O)Nc1nnc(S(N)(=O)=O)s1`, the Potency entry is “inactive”.

Take `NC(N)=O`: the Potency result was “inactive”.

For `O=c1cc[nH]c(=S)[nH]1`, the Potency entry is “inactive”.

For the compound `C1N2CN3CN1CN(C2)C3`, the Potency entry is “inactive”.

With `Cc1ccc(C)c(OCCCC(C)(C)C(=O)O)c1`, the Potency entry was “inactive”.

Turning to `CCCC(O)C(CC)CO` (stereo not given), the Potency result is “inactive”.

Take `CCCCC(CC)COC(=O)/C=C/c1ccc(OC)cc1` (stereo not given): the Potency entry was “inactive”.

Regarding `O=C(c1ccccc1)C(O)c1ccccc1` (stereo not given), the Potency result is “inactive”.

For `CC(O)C(=O)O` (stereo not given), the Potency entry is “inactive”.

For `O=C(O)/C=C\C(=O)O`, the Potency result was “inactive”.

In the case of `Cc1cc(=O)[nH]c(=S)[nH]1`, the Potency entry is “inactive”.

Consider `CNC[C@H](O)c1cccc(O)c1`, for which the Potency entry is “inactive”.

Turning to `CCCNC(=O)NS(=O)(=O)c1ccc(Cl)cc1`, the Potency result is “inactive”.

Turning to `OCCc1ccccc1`, the Potency result is “inactive”.

On to `CC(O)CO` (stereo not given), for which the Potency entry was “inactive”.

`Cc1cn([C@H]2C[C@H](N=[N+]=[N-])[C@@H](CO)O2)c(=O)[nH]c1=O`: the Potency result is “inactive”.

With `Nc1ccc(O)c(C(=O)O)c1`, the Potency result is “inactive”.

Turning to `O=C(O)CCC(=O)O`, the Potency result was “inactive”.

Take `NC(=O)c1cnccn1`: the Potency result is “inactive”.

In the case of `O=S(=O)(O)c1ccc2cc(O)ccc2c1`, the Potency result is “inactive”.

As to `NS(=O)(=O)c1cc(C(=O)O)c(NCc2ccco2)cc1Cl`, the Potency entry was “inactive”.

For the compound `CC(=O)OCC(COC(C)=O)OC(C)=O`, the Potency result is “inactive”.

`O=C(O)C(=O)O`: the Potency entry was “inactive”.

Regarding `CCCCCCCCCCCCCCCC(=O)O`, the Potency result is “inactive”.

As to `COc1ccc2[nH]cc(CCNC(C)=O)c2c1`, the Potency entry was “inactive”.

As to `NNC(=O)c1ccncc1`, the Potency entry is “inactive”.

As to `O=S(=O)(O)NC1CCCCC1`, the Potency is 4.12 µM (active) and inactive.

`Cc1noc(NS(=O)(=O)c2ccc(N)cc2)c1C`: the Potency entry is “inactive”.

Take `Nc1ccc(C(=O)O)cc1`: the Potency entry was “inactive”.

With `C/C=C/c1ccc(OC)cc1`, the Potency result is “inactive”.

In the case of `CCCCOC(=O)CC(CC(=O)OCCCC)(OC(C)=O)C(=O)OCCCC`, the Potency entry was “inactive”.

Regarding `O=C(O)CCCCC(=O)O`, the Potency result is “inactive”.

For the compound `N=C(N)c1ccc(OCCCCCOc2ccc(C(=N)N)cc2)cc1`, the Potency result was “inactive”.

Take `O=C(O)c1cccc([N+](=O)[O-])c1`: the Potency entry is “inactive”.

As to `O=C1NC(=O)c2ccccc21`, the Potency result is “inactive”.

Regarding `CC(=O)NS(=O)(=O)c1ccc(N)cc1`, the Potency result was “inactive”.
